From patent US20040110161, “Method for detecting mutations in nucleotide sequences” (published 2004) come the findings set out here.

The labels stand for the following.
B1: Brc AT (dsDNA)
DNA 1: AAATGTTATTACGGCTAATTGTGCTCACTGTACTTGGAA
DNA 2: CATTCCAAGTACAGTGAGCACAATTAGCCGTAATAACAT
B2: Rb AT (dsDNA)
DNA 1: AAATAAGATCAAATAAAGGTGAATCTGAGAGCCATGCAA
DNA 2: CCTTGCATGGCTCTCAGATTCACCTTTATTTGATCTTAT
B3: Met AT (dsDNA)
DNA 1: AACTATAGTATTCTTTATCATACATGTCTCTGGCAAGAC
DNA 2: TGGTCTTGCCAGAGACATGTATGATAAAGAATACTATAG
B4: p53 AT (dsDNA)
DNA 1: AAAGTTCCTGCATGGGCGGCATGAACCGGAGGCCCATC
DNA 2: AGGATGGGCCTCCGGTTCATGCCGCCCATGCAGGAACT
B5: bcl AT (dsDNA)
DNA 1: AAGGTCGCGGGATGCGGCTGGATGGGGCGTGTGCCCGGG
DNA 2: AGCCCGGGCACACGCCCCATCCAGCCGCATCCCGCGACC
B6: APC AT (dsDNA)
DNA 1: AAGATCTTCAGCTGACCTAGTTCCAATCTTTTCTTTTAT
DNA 2: AAATAAAAGAAAAGATTGGAACTAGGTCAGCTGAAGATC
B7: MSH AT (dsDNA)
DNA 1: AACCTTTCTCCAAAATGGCTGGTCGTACATATGGAACAG
DNA 2: ACCTGTTCCATATGTACGACCAGCCATTTTGGAGAAAGG

The test deals with T1, MutS (Cy5-labeled) (Escherichia coli, UniProt P23909 P23909:1-853).
T1 sequence: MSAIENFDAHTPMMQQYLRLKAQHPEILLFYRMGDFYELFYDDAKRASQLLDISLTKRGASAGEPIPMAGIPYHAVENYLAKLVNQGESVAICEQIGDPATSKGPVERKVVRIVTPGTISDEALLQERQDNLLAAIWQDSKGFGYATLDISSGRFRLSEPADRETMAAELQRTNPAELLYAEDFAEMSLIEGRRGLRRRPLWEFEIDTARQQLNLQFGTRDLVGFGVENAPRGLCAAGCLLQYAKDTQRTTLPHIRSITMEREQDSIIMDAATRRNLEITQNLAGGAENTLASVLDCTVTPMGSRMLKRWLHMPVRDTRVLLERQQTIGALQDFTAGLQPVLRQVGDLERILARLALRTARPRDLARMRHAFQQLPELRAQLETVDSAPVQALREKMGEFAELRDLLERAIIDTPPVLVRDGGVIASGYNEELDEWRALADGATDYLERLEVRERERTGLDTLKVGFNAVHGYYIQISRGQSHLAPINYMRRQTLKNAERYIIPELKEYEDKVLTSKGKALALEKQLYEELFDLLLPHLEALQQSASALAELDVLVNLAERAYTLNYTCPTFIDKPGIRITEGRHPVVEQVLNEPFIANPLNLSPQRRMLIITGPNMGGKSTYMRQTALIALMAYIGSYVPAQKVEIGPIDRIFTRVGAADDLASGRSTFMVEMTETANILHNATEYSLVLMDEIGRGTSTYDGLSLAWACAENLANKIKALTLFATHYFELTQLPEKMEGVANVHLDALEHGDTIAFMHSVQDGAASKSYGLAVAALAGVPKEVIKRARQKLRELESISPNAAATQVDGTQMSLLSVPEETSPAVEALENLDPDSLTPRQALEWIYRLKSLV
Nature of the test: agarose chip. The following applies: tags: Cy5 nonspecific amine label; also Gene Check unlabeled in EMSA; label: 5'-biotin, 5'-Cy3. (In EMSA bound probe runs differently from free probe, usually more slowly.)
On to B1, for which the binding signal amounted to 52.4 fluorescence units.
Next, B2: 59.6 fluorescence units; B3: 46.3 fluorescence units.
In the case of B4, the binding signal was 48.7 fluorescence units.
With B5 the figure was 51.2 fluorescence units.
With B6 the figure was 40.5 fluorescence units; with B7, 45.9 fluorescence units.
